# Screens: PubChem, National Center for Advancing Translational Sciences (NCATS)
# Tau filament bind – binds recombinant human tau filaments; 71,000 tested, 2% active; Potency, µM (top dose mostly 57.1 µM), inactives show top-dose activity change, negative = inhibition; P10636; recombinant tau filaments, thioflavin S fluorescence, 15 h; filaments grown with octadecylsulfate alongside compound;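 note: potency is the fitted concentration of half-maximal effect; % is set by controls: 0 for no effect and ±100 for the full control effect; actives lower thioflavin S fluorescence by blocking filaments or displacing dye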
#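 Read-out: ThS fluorescence, 450 nm excitation/510 nm emission; lower signal marks blocked filament formation or displaced dye. Tau at 1 uM with 30 uM ODS, 10 uM ThS, 5 mM DTT, 100 mM NaCl, 10 mM HEPES pH 7.4; 15 h, 37 C.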
# TsaE inh – YjeE (TsaE) inhibition, E. coli; P0AF67; purified YjeE enzyme, qHTS inhibition assay; Potency, µM; 71,000 tested, 0.05% active
#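 Fluorescence polarization of a BODIPY Texas Red–ADP probe (2 uM) bound to purified YjeE (10 uM) was read after 15 min room-temperature incubation with compounds. Loss of polarization marks inhibitors; ADP serves as titrated control.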
# Hsp90 Hop PPI – changes Hsp90-Hop TPR2A binding signal, up or down; AlphaScreen TPR2A-His6 binding biotin-Hsp90 C-terminal peptide; Potency, µM (top dose mostly 57 µM), without a hit: at the highest dose activity change, negative = inhibition; 71,000 tested, 0.44% active; AID 595; active = well fitted curve in either direction with a large enough effect; inconclusive = small, poorly fitted or top-dose-only effect, or another doubt; note: potency is the fitted concentration of half-maximal effect; % is set by controls: 0 for no effect and ±100 for the full control effect
# BRCT PPI red – disrupts BRCA1 BRCT binding to phosphoprotein, red fluorophore readout. P38398. BRCT-phosphopeptide binding, red fluorescence polarization. Potency, µM (top dose mostly 76.9 µM), for the others: at the top dose activity change, negative = inhibition, usual class: inhibitors. 75,000 tested, 0.03% active. AID 892; note: % is set by controls: 0 for no effect and ±100 for the full control effect
# Target sequence (P38398 whole entry, looked up): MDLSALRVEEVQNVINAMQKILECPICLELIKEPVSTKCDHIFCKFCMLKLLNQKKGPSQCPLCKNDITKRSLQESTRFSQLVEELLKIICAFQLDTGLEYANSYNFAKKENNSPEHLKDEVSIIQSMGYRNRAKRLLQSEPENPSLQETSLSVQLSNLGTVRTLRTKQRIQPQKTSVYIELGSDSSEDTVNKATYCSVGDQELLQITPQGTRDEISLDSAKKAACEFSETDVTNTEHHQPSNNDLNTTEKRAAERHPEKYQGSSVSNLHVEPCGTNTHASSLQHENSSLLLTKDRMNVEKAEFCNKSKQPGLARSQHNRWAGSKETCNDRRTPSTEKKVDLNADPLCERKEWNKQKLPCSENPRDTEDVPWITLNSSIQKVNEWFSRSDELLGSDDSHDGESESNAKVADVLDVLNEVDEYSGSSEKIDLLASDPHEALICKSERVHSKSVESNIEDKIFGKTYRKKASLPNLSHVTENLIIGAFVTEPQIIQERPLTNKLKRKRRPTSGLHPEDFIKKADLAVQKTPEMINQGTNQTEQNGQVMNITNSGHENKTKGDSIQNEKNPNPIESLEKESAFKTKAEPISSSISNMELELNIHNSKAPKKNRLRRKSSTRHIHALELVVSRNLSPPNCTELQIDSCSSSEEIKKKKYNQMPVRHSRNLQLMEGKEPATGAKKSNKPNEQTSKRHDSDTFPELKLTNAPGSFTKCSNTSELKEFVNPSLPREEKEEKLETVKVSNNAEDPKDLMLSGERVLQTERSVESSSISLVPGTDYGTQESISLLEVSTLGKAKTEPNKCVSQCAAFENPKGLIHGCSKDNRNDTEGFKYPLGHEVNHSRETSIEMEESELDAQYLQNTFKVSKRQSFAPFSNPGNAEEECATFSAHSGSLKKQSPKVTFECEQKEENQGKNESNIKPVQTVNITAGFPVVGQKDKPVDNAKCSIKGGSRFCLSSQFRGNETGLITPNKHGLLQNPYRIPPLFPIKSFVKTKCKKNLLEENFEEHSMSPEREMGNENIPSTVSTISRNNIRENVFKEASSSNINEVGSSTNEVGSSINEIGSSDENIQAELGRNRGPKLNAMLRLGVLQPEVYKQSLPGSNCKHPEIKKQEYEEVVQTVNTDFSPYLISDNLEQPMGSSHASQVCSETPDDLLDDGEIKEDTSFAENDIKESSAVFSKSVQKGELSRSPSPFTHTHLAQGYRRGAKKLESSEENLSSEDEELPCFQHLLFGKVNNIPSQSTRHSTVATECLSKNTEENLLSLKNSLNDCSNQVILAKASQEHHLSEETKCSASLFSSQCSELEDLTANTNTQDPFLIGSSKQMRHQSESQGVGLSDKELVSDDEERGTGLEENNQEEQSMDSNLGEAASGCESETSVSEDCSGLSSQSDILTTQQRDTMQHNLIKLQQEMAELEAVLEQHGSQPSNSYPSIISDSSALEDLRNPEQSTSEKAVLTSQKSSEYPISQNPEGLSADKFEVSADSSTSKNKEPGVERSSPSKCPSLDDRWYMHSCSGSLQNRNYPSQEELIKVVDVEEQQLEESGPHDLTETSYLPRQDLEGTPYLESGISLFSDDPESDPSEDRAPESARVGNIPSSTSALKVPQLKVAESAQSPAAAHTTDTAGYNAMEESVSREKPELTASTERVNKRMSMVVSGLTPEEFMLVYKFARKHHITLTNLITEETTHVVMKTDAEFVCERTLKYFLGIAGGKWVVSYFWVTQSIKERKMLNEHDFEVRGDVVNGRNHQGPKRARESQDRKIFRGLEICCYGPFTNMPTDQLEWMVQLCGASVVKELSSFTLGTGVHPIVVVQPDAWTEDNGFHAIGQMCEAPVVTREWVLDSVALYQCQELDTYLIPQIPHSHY
#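 Fluorescence polarization: 100 nM His-tagged BRCA1 BRCT with 100 nM TAMRA-labelled phospho-BACH1 decapeptide, phosphate buffer pH 7.3 with 150 mM NaCl, DTT, 0.01% Tween 20; 12 min RT. Binding inhibition seen as FP decrease.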
# BRCT inh green – BRCA1 BRCT-phosphoprotein interaction inhibition. P38398. 75,000 tested, 0.05% active. BRCA1 BRCT-phosphopeptide binding, green fluorescence polarization. Potency, µM (titrated, usually from 76.9 µM), for the others: top-dose activity change, negative = inhibition, usual class: inhibitors;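 note: potency is the fitted concentration of half-maximal effect; plate controls were peptide without protein for full effect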
#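 Fluorescence polarization: His-tagged BRCT (~35 kDa BRCA1 C-terminus, 250 nM) bound to 100 nM fluorescein-labeled phosphorylated 10-aa BACH1 peptide, pH 7.3 phosphate buffer with DTT and Tween 20. Compounds incubated 12 min at room temperature; inhibition read as lowered polarization.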
# DNA Pol III inh – DNA polymerase III holoenzyme inhibition; reconstituted DNA polymerase III holoenzyme replication, biochemical; 71,000 tested, 0.25% active; Potency, µM (titrated, usually from 57.1 µM), without a hit: at the top dose activity change, negative = inhibition; note: potency is the fitted concentration of half-maximal effect; % is set by controls: 0 for no effect and ±100 for the full control effect
#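 Reconstituted *E. coli* holoenzyme (0.35 nM Pol III, 1 nM beta, 154 nM SSB, 2 nM primase) was preincubated with compound for 15 min at RT. Synthesis on 1.4 nM ssM13Gori ran 35 min, then was stopped with PicoGreen/EDTA and read as dsDNA fluorescence.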
# Starred values were filed as active, the others as inactive; i = inactive; u = inconclusive; x = no result shown; ! = a repeat was not active; [ ] = remark or other dose. Compounds with a hit are over-represented: about 2.4% of the library has one in this group of screens. Unless noted, calls come from the whole dose curve; as a rule, active = well fitted curve in the direction sought with a large enough effect; inconclusive = small, poorly fitted or top-dose-only effect, or another doubt; inactive = no such curve, though single readings can be large; an effect the other way counts as inactive or inconclusive.
SMILES,Tau filament bind,TsaE inh,Hsp90 Hop PPI,BRCT PPI red,BRCT inh green,DNA Pol III inh
Oc1ccc(N=Cc2ccc(O)c(O)c2)cc1,6.3µM*,u,-29%,-1%,-2%,-25%
Fc1ccc(NCc2cn3ccccc3n2)cc1,-2%,i,-6%,1%,-1%,0%
c1ccc(-c2cccc(N3CC[C@@]4(CCCNC4)C3)c2)cc1,13µM*,i,u,1%,-1%,-9%
C/C(=C\C(=O)c1ccc(C)o1)Nc1ccc2c(c1)OCO2,13µM*,i,-15%,0%,-3%,-3%
c1ccc(SCCSc2ccccc2)cc1,-3%,i,u,1%,0%,-2%
Cc1ccsc1C=Nc1ccc(O)cc1,20µM*,u,-23%,-1%,-1%,-5%
CN(C)S(=O)(=O)c1ccc(NS(=O)(=O)/C=C/c2ccccc2)cc1,-4%,i,2%,1%,-1%,0%
O=C(c1cc(Cl)ccc1Cl)N1CCOCC1,-17%,i,-4%,-1%,-1%,1%
C=CC[C@@H]1C=C[C@H](O/N=C(\C)CCN2CCCc3nc(C)c(C)cc32)[C@H](CO)O1,x,x,x,1%[15.4 µM],-1%[15.4 µM],x
O=c1c(-c2ccccc2)nc2cncnc2n1Cc1ccccc1,20µM*,i,3%,-2%,2%,-6%
N#Cc1c(/N=C/c2ccco2)sc2c1CCCCC2,16µM*,i,-27%,1%,-1%,-6%
Cc1ccc(NC(=O)Nc2cccs2)cc1,x,x,x,-2%,0%,x
Cc1ccsc1/C=C/C1=NCCCN1C,x,x,x,1%,-1%[3.08 µM],x
Cc1cccc(-n2c(=O)[nH]c3c(C(N)=O)nc(C(C)C)nc32)c1,16µM*,i,-3%,-1%,2%,-5%
COc1cccc(Cn2c(=O)c(-c3cccs3)nc3cnc(OCc4ccccc4)nc32)c1,54%,i,-4%,1%,0%,-3%
Nc1c(C(=O)c2cccs2)oc2ccccc12,u,i,16%,2%,-4%,-5%
N#Cc1cc2ccccc2nc1SCC(=O)Nc1ccc(S(=O)(=O)N2CCCC2)cc1,16µM*,i,-1%,-3%,8%,-8%
COc1ccc(CCNC(=O)COC(=O)c2ccco2)cc1OC,-6%,i,0%,2%,-1%,-3%
O=C(Cn1c(-c2ccccc2)noc1=O)Nc1ccc(N2CCCCCC2)cc1,13µM*,i,u,-2%,0%,-1%
COc1ccccc1N1CCN(C(=O)N2CCOCC2)CC1,-3%[11.4 µM],i,-8%[11 µM],0%,-1%,-5%[11.4 µM]
Cc1ccc(C(=O)OCC(=O)Nc2ccc3c(c2)OCO3)o1,-21%,i,-2%,1%,1%,-2%
COc1ccc(-c2ncc3ccccn23)cc1,20µM*,i,-26%,-1%,2%,0%
CN(C)C(=O)CSc1cccc2cccnc12,-12%,i,u,0%,0%,0%
C=CC(C)(C)c1[nH]c2ccccc2c1C1=C(O)C(=O)C(c2c[nH]c3c(CC=C(C)C)cccc23)=C(O)C1=O,32µM*,100µM*,u,-6%,-6%,1.3µM*
C=CCSc1nnc2nc3c(nn12)c1cc(C)ccc1n3CC=C,6.3µM*,i,-18%,-2%,-2%,-8%
SMILES,Tau filament bind,TsaE inh,Hsp90 Hop PPI,BRCT PPI red,BRCT inh green,DNA Pol III inh
CC(=O)NC(c1ccco1)c1ccc2cccnc2c1O (configuration not stated),-13%,i,7.9µM*,0%,-1%,-2%
CCOc1ccccc1Nc1ccc(N)cc1S(=O)(=O)O,-14%[11.4 µM],i,-14%[11 µM],0%[15.4 µM],-1%[15.4 µM],-10%[11.4 µM]
O=C(Nc1ccc2c(c1)OCO2)C1(S(=O)(=O)c2ccc(Cl)cc2)CC1,16µM*,i,-7%,-3%,0%,-3%
CN1/C(=C\P(=O)(N(C)C)N(C)C)C(C)(C)c2ccccc21,10µM*,u,-5%,16%,27%,0%
O=C(Nc1ccc(C(=O)Nc2ccc(C(=O)Nc3ccc(S(=O)(=O)O)c4cc(S(=O)(=O)O)cc(S(=O)(=O)O)c34)cc2)cc1)Nc1ccc(C(=O)Nc2ccc(C(=O)Nc3ccc(S(=O)(=O)O)c4cc(S(=O)(=O)O)cc(S(=O)(=O)O)c34)cc2)cc1,u,i,u,56%,-8%,32µM*
COc1ccc(NC2c3ncccc3C(=O)N2Cc2ccccc2)c(OC)c1 (configuration not stated),16µM*,i,-14%,-2%,0%,-3%
C=C1C[C@@]23C[C@]1(O)CC[C@@H]2[C@]12C=C[C@@H](O)[C@@](C)(C(=O)O1)[C@@H]2[C@@H]3C(=O)O,u,i,-7%,x,x,-6%
COc1ccccc1N1CSC2=C(C#N)C(c3ccc(SC)cc3)CC(=O)N2C1 (configuration not stated),25µM*,i,-6%[2.3 µM],0%,-1%,-4%
COc1cccc(/C=N/NC(=O)c2cc(-c3ccc(C)cc3)n[nH]2)c1O,x,x,x,9%,20%,x
COc1ccc(Br)cc1CNc1ccc(O)cc1,32µM*,i,u,-8%,-2%,-10%
Cc1c(C(=O)Nc2ccc(N3CCOCC3)cc2)oc2ccccc12,25µM*,i,-4%,1%,-1%,-1%
COc1ccc(CCNC(=O)c2cc3c(=O)n4cccc(C)c4nc3n(Cc3ccncc3)c2=N)cc1,3.2µM*,i,0%,0%,0%,2%
Cc1cc(NS(=O)(=O)c2ccc(NC(=O)Cc3cccs3)cc2)no1,19%,i,-3%,-1%,-5%,-1%
OC(CCN1CCCCC1)(c1ccccc1)C1CCCCC1 (configuration not stated),x,x,x,-1%,-2%[3.08 µM],x
Cc1cc(N)c2cc(OCCOc3ccc4nc(C)cc(N)c4c3)ccc2n1,x,x,x,1%[15.4 µM],-2%[15.4 µM],x
Cc1cc(N)c2ccccc2[n+]1CCCCCCCCCC[n+]1c(C)cc(N)c2ccccc21,72%,u,u,-1%,-3%[3.08 µM],16µM*!
Cc1cc2cc(CNC(=O)Nc3ccccc3)ccc2n1C,20µM*,i,u,-11%,-3%,-4%
COc1ccc2c3c(cccc13)NN=C2C,16µM*,i,-19%,-5%,-7%,32µM*
CN1CCN(CC(=O)N2c3ccccc3Sc3cc4ccccc4cc32)CC1,-3%[11.4 µM],i,-8%[11 µM],0%[15.4 µM],1%[15.4 µM],-11%[11.4 µM]
